About 1,500 (3.8%) of roughly 39,000 compounds were called active. Only a selection was taken, and actives are over-represented in it overall.

This experiment concerns HSkMC (human skeletal muscle cells). Briefly: cytotoxicity call (relative viability < 0.9). To be noted: 10 µM.
`COc1ccc(S(=O)(=O)N[C@H]2C=C[C@@H](CC(=O)N3CCN(c4ccccc4)CC3)O[C@H]2CO)cc1`: the cytotoxicity call was “inactive”.

Take `COc1ccc(CN(C)C[C@H]2OCCCC[C@H](C)Oc3ccc(NS(=O)(=O)c4cccs4)cc3C(=O)N([C@@H](C)CO)C[C@@H]2C)cc1`: the cytotoxicity call was “inactive”.

On to `C[C@@H]1CCCCO[C@@H](CN(C)Cc2ccc(C(=O)O)cc2)[C@@H](C)CN([C@@H](C)CO)C(=O)c2cc(NS(=O)(=O)c3cccs3)ccc2O1`, for which the cytotoxicity call is “inactive”.

As for `O=C(C[C@H]1CC[C@H]2[C@@H](COC[C@@H](O)CN2Cc2ccccc2F)O1)N[C@@H]1CCN(Cc2ccccc2)C1`, the cytotoxicity call was “inactive”.

With `Cc1noc(C)c1NC(=O)Nc1ccc2c(c1)C(=O)N([C@@H](C)CO)C[C@@H](C)[C@H](CN(C)Cc1ccccc1)OCCCC[C@@H](C)O2`, the cytotoxicity call is “inactive”.

Consider `COc1ccc(Oc2cc(NCCC(F)(F)F)c3ncc(-c4ccc(C(=O)NC5CC5)c(C)c4)n3n2)c(F)c1F`, for which the cytotoxicity call was “active”.

Take `CC(=O)OC1CC2C(C)(C)C=CCC2(C)C2CCC3(C)C(c4ccoc4)OC(=O)C4OC43C12C` (stereo not given): the cytotoxicity call is “inactive”.

As for `COc1cc2nc(N3CCN(C(=O)c4ccco4)CC3)nc(N)c2cc1OC.Cl`, the cytotoxicity call is “inactive”.

Take `Cc1ccc(S(=O)(=O)N(C)C[C@@H]2Oc3ccc(NC(=O)Cn4cnnn4)cc3CC(=O)N([C@@H](C)CO)C[C@H]2C)cc1`: the cytotoxicity call is “inactive”.

Turning to `C[C@H]1CN([C@@H](C)CO)C(=O)Cc2cc(NC(=O)C3CC3)ccc2O[C@H]1CN(C)S(=O)(=O)c1cn(C)cn1`, the cytotoxicity call was “inactive”.

For `O=C1c2c(O)ccc(O)c2C(=O)c2c(NCCNCCO)ccc(NCCNCCO)c21`, the cytotoxicity call is “active”.

`C[C@H]1CN([C@@H](C)CO)S(=O)(=O)c2ccc(C#Cc3ccncc3)cc2O[C@H]1CN(C)C(=O)C1CCOCC1`: the cytotoxicity call is “inactive”.

Take `C[C@@H]1CC=CC[C@H](c2ccc3c(c2)OCO3)NC(=O)[C@@H](Cc2ccccc2)N(C)C(=O)c2ccccc2O1`: the cytotoxicity call was “inactive”.

Take `C[C@H](CO)N1C[C@H](C)[C@@H](CN(C)Cc2ccc(C(F)(F)F)cc2)Oc2ccc(NS(=O)(=O)c3ccc(Cl)cc3)cc2C1=O`: the cytotoxicity call was “active”.

As for `C[C@H](CO)N1C[C@H](C)[C@@H](CN(C)Cc2ccc(C(F)(F)F)cc2)Oc2c(NC(=O)Nc3ccc(F)cc3)cccc2C1=O`, the cytotoxicity call was “inactive”.

As for `C[C@@H]1CCCCO[C@H](CN(C)S(=O)(=O)c2cn(C)cn2)[C@H](C)CN([C@@H](C)CO)C(=O)c2cc(NC(=O)Nc3ccc(C(F)(F)F)cc3)ccc2O1`, the cytotoxicity call was “inactive”.

On to `C[C@@H]1CN([C@H](C)CO)C(=O)c2cc(NC(=O)Nc3ccc(C(F)(F)F)cc3)ccc2O[C@@H](C)CCCCO[C@@H]1CN(C)Cc1ccncc1`, for which the cytotoxicity call is “active”.

Take `COc1ccc(NC(=O)N(C)C[C@@H]2Oc3ncc(C#CCN(C)C)cc3C(=O)N([C@@H](C)CO)C[C@H]2C)cc1`: the cytotoxicity call was “inactive”.

`CC(C)NC(=O)N(C)C[C@@H]1Oc2ccc(NS(=O)(=O)c3ccc(F)cc3)cc2CC(=O)N([C@H](C)CO)C[C@@H]1C`: the cytotoxicity call was “inactive”.

As to `COc1ccc(S(=O)(=O)Nc2ccc3c(c2)C(=O)N([C@H](C)CO)C[C@@H](C)[C@H](CN(C)S(=O)(=O)c2ccc(F)cc2)O3)cc1`, the cytotoxicity call is “inactive”.

In the case of `CO[C@@H](C(=O)N(C)C[C@H]1OCc2ccccc2-c2c(n(C)c3ccccc23)C(=O)N([C@@H](C)CO)C[C@H]1C)c1ccccc1`, the cytotoxicity call is “inactive”.

With `CNC(=O)N1CCC(C(N)=O)CC1`, the cytotoxicity call was “inactive”.

With `C[C@@H]1CN([C@@H](C)CO)C(=O)c2cc(NC(=O)Nc3ccccc3)ccc2O[C@@H]1CN(C)Cc1ccc(-c2ccccc2)cc1`, the cytotoxicity call was “active”.

On to `Cc1ncc(CO)c(/C=N/O)c1O`, for which the cytotoxicity call was “inactive”.

For `C[C@@H]1CN([C@H](C)CO)C(=O)c2cccc(NC(=O)Nc3ccccc3)c2O[C@@H]1CN(C)Cc1ccc(Oc2ccccc2)cc1`, the cytotoxicity call is “inactive”.

As for `C[C@@H]1CN([C@H](C)CO)C(=O)c2cc(NC(=O)Nc3cccc4ccccc34)ccc2O[C@H]1CN(C)C(=O)NC1CCCCC1`, the cytotoxicity call was “active”.

Turning to `Cc1noc(C)c1NC(=O)N(C)C[C@H]1Oc2ccc(NS(C)(=O)=O)cc2CC(=O)N([C@H](C)CO)C[C@@H]1C`, the cytotoxicity call was “inactive”.

Consider `CCCc1nc2c(C)cc(-c3nc4ccccc4n3C)cc2n1Cc1ccc(-c2ccccc2C(=O)O)cc1`, for which the cytotoxicity call was “inactive”.

`CCS(=O)(=O)Nc1ccc2c(c1)C(=O)N(C)[C@H]1CC[C@H](CC(=O)N3CCN(C)CC3)O[C@@H]1CO2`: the cytotoxicity call is “inactive”.

In the case of `O=C(N[C@H]1CC[C@H](CC(=O)N2CCOCC2)O[C@H]1CO)c1ccc2c(c1)OCO2`, the cytotoxicity call was “inactive”.

Take `COc1ccc(S(=O)(=O)Nc2ccc3c(c2)C(=O)N([C@H](C)CO)C[C@H](C)[C@H](CN(C)Cc2ccc(C(F)(F)F)cc2)OCCCC[C@H](C)O3)cc1`: the cytotoxicity call was “active”.

Take `CCCC[P+](CCCC)(CCCC)Cc1ccc(NC(=O)[C@H](Cc2ccc3ccccc3c2)N/C(=N/C2CCCCC2)NC2CCCCC2)cc1`: the cytotoxicity call is “inactive”.

As for `C[C@H]1CCCCO[C@@H](CN(C)Cc2ccc(C(F)(F)F)cc2)[C@@H](C)CN([C@@H](C)CO)C(=O)c2cc(NS(=O)(=O)c3ccc(F)cc3)ccc2O1`, the cytotoxicity call is “inactive”.

Regarding `COc1cccc(S(=O)(=O)N(C)C[C@@H]2OCc3cnnn3CCCC(=O)N([C@H](C)CO)C[C@@H]2C)c1`, the cytotoxicity call is “inactive”.

As for `C[C@H](CO)N1C[C@H](C)[C@H](CN(C)C(=O)CN2CCOCC2)Oc2ncc(C#C[C@@H](C)O)cc2C1=O`, the cytotoxicity call is “inactive”.

Consider `C[C@@H]1CN([C@H](C)CO)C(=O)c2cc(Br)cnc2O[C@@H]1CN(C)S(=O)(=O)c1ccc(F)cc1`, for which the cytotoxicity call was “inactive”.

`COc1ccc(S(=O)(=O)Nc2cccc3c2O[C@H](CN(C)Cc2ccncc2)[C@@H](C)CN([C@H](C)CO)C3=O)cc1`: the cytotoxicity call is “inactive”.

On to `CC(C)NC(=O)Nc1ccc2c(c1)C(=O)N([C@H](C)CO)C[C@H](C)[C@H](CN(C)C(=O)Nc1cccc3ccccc13)OCCCC[C@H](C)O2`, for which the cytotoxicity call is “inactive”.

Turning to `Nc1nc(Cl)nc2c1ncn2[C@H]1C[C@@H](O)[C@@H](CO)O1`, the cytotoxicity call is “inactive”.

As for `CCCCC(CC)CN1CN(CC(CC)CCCC)CC(C)(N)C1` (stereo not given), the cytotoxicity call was “active”.

As for `C[C@H]1CN([C@@H](C)CO)C(=O)c2cccc(NC(=O)Nc3ccc(C(F)(F)F)cc3)c2O[C@@H]1CN(C)C(=O)Nc1ccc(C(F)(F)F)cc1`, the cytotoxicity call is “active”.

As for `C[C@@H]1CN([C@H](C)CO)C(=O)c2cc(NS(=O)(=O)c3ccc(F)cc3)ccc2O[C@@H]1CN(C)Cc1ccc(Oc2ccccc2)cc1`, the cytotoxicity call was “active”.

`C[C@H](CO)N1C[C@H](C)[C@H](CN(C)Cc2ccc(-c3ccccc3)cc2)Oc2ccc(NC(=O)Nc3ccccc3)cc2CC1=O`: the cytotoxicity call is “inactive”.

For the compound `C[C@@H]1CN([C@H](C)CO)C(=O)c2cc(NC(=O)Nc3ccc(C(F)(F)F)cc3)ccc2O[C@@H]1CN(C)S(=O)(=O)c1ccc(F)cc1`, the cytotoxicity call was “active”.

Take `C[C@H](CO)N1C[C@H](C)[C@H](CN(C)Cc2ccc(Cl)c(Cl)c2)Oc2ccc(NS(=O)(=O)c3ccc(F)cc3)cc2C1=O`: the cytotoxicity call was “inactive”.

On to `C[C@H]1CN([C@@H](C)CO)C(=O)c2cc(NC(=O)Cc3cn(C)c4ccccc34)ccc2O[C@H]1CN(C)C(=O)Nc1cccc2ccccc12`, for which the cytotoxicity call is “inactive”.

For the compound `c1ccc(-c2nn(-c3ccccc3)c3c2cnc2ccccc23)cc1`, the cytotoxicity call was “inactive”.
